Pf growth 96h: P. falciparum growth inhibition at 96 hours | P. falciparum luciferase reporter growth, 96 h | 6.9% of 320,000 active | Potency, µM (top dose mostly 28.7 µM), usual class: inhibitors
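Two-generation exposure (96 h) targets delayed-death phenotype. Reporter parasites carrying integrated firefly luciferase, in red cells at 2% hematocrit and 0.05% parasitemia final, kept at 37 C, 5% CO2; luminescence loss indicates inhibition.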
SARS PLP yeast: blocks SARS-CoV papain-like protease in a yeast assay; S. cerevisiae expressing SARS-CoV PLpro, growth rescue; Potency, µM (series often up to 32.9 µM), hits mostly activators; 0.19% of 330,000 active; AID 485353; calls by dose curve; also: nearly all actives have a fitted effect of over 55% in size
NS1 function inh: blocks influenza NS1 protein function. Potency, µM (highest dose often 46.1 µM). 0.4% of 270,000 active. AID 2326; calls by dose curve; also: actives are rising curves; nearly all actives have a fitted effect of over 50% in size
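Compounds were scored for reversing the slow growth caused by influenza A NS1 in S. cerevisiae, measured by optical density at 600 nm. Assay medium contained 2% galactose at pH 6.0; NS1-free yeast of the same strain were the positive control.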
Pf growth 48h: inhibits P. falciparum growth in the first generation, 48 h; P. falciparum luciferase growth in erythrocytes, 48 h; Potency, µM (series often up to 28.7 µM), hits mostly inhibitors; 5.9% of 310,000 active
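Cell-based growth assay: transgenic P. falciparum expressing firefly luciferase, cultured in red cells within RPMI 1640 containing 0.5% w/v Albumax, 24 mM bicarbonate and gentamycin. A drop in luciferase activity indicates inhibition.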
Numbers stand for hits; – = inactive; ? = inconclusive; · = not tested or not shown; [ ] = another dose, or the depositor's remark. Compounds with a hit are over-represented: about 10% of the library has one in this group of screens. Unless noted, calls follow the shape of the dose curve; as a rule, active = well fitted inhibition curve with a large enough effect; inconclusive = small, poorly fitted or top-dose-only effect, or another doubt; inactive = no such curve, though single readings can be large or run the other way.

SMILES	Pf growth 96h	SARS PLP yeast	NS1 function inh	Pf growth 48h
Nc1nonc1-n1nnc(C(=O)N/N=C/c2c(F)cccc2Cl)c1-c1ccc2c(c1)OCO2	6.6µM	–	–	13µM
Cc1ccnc(NC(c2ccccc2O)c2oc(CO)cc(=O)c2O)c1 (configuration not stated)	–	?	–	–
Cc1nnc(NC(=O)CSc2ccccn2)s1	13µM	–	–	–
CC(=O)NCCC(=O)N(C)CC1CCN(CCc2cccc(C(F)(F)F)c2)CC1	?	–	–	–
O=C(CSc1ncnc2c1cnn2-c1cccc(Cl)c1)NCC1CCCO1 (configuration not stated)	–	–	–	–
c1ccc(-c2nnc(-c3ccccn3)nc2NC2CCCCC2)cc1	·	–	–	0.93µM
COC(=O)c1ccccc1S(=O)(=O)N1CCC(C(=O)N(C)CCOc2ccccc2)CC1	?	–	·	?
COCCN(C(=O)COC(=O)c1sccc1C)c1c(N)n(Cc2ccccc2)c(=O)[nH]c1=O	–	–	–	–
CCCCOC(=O)c1ccc(S(N)(=O)=O)o1	?	–	–	–
N#Cc1c(-c2ccccc2F)cc(C2CC2)nc1SCC(=O)c1cccs1	?	–	–	?
Cc1[nH]c2ccccc2c1SCc1nnc(SCc2ccccc2)n1C	?	–	–	?
Cc1cccc(C)c1NC(=O)COC(=O)c1c2c(nc3ccccc13)/C(=C\c1ccc3c(c1)OCO3)CCC2	?	–	–	8.3µM
CCn1c(C)[n+](Cc2ccccc2)c2ccc(C(=O)OC)cc21	–	–	·	?
COc1ccc(N2CCN(Cc3cc4c(cc3O)CCC4)CC2)cc1	·	–	–	1.65µM
CN(CCc1ccccn1)C(=O)CCC1CCCN(C(=O)c2ccsc2)C1 (configuration not stated)	10µM	–	–	–
CCSc1nnc(-c2ccc(C)cc2)c2ccccc12	–	–	–	–
Cc1cc(C#Cc2c(-c3ccccc3)n(C)c3ccccc23)ccc1F	5.9µM	–	–	?
O=C(COc1coc(CN2CCN(c3ccccc3F)CC2)cc1=O)NC1CCCC1	?	–	·	?
Cc1ccc(S(=O)(=O)N2CCN(C(=O)c3ccccc3Cc3ccccc3)CC2)c(C)c1	9.3µM	–	?	?
Cc1ccc(N(CC(O)CN2CCCC2)S(=O)(=O)c2ccc(C)cc2)cc1 (configuration not stated)	·	–	–	?
COc1ccc(/C=C2\CCCc3c2nc2ccccc2c3C(=O)OCC(=O)c2c(N)n(C)c(=O)n(C)c2=O)cc1	4.1µM	–	?	?
CC1=CC(C)[C@@H]2COC(c3ccc(O)cc3)[C@H]1C2C (some centres not stated)	9.28µM	–	–	?
O=C(c1cnn2c(C(F)(F)F)cc(-c3cccs3)nc12)N1CCCC1	–	–	–	–
Cc1ccc(C)c(NC(=O)CN(C)C(=O)COc2ncnc3sccc23)c1	–	–	–	–
OC(c1ccccc1)c1ccncc1 (configuration not stated)	–	–	·	–
SMILES	Pf growth 96h	SARS PLP yeast	NS1 function inh	Pf growth 48h
COc1ccccc1Nc1c([N+](=O)[O-])cc(C)cc1[N+](=O)[O-]	10µM	–	·	–
CN(C)c1cccc(C(=O)NCc2ccc3c(c2)OCO3)c1	?	–	–	?
Cc1oc2c(O)c(O)ccc2c(=O)c1-c1cnn(-c2ccccc2)c1	–	–	–	?
COc1ccccc1OCC(=O)N(Cc1nc(-c2ccccc2)no1)C1CCCCC1	·	–	–	13µM
O=C(O)c1ccc(S(=O)(=O)N2CCc3ccccc3C2)cc1	9.3µM	–	–	–
Cc1ccccc1C(=O)Nc1cc(S(=O)(=O)N2CCOCC2)ccc1N1CCN(C)CC1	–	–	·	?
CCCCCCCCSc1nnc(CSc2nc3nc(C)cc(C)n3n2)o1	?	–	–	12µM
Cn1c(O)c(N=NC(=O)c2cccc(S(=O)(=O)N3CCCCC3)c2)c2ccccc21	7.38µM	–	–	10.4µM
Cc1cc(NC(=O)CSc2nnc(-c3ccc(S(=O)(=O)N4CCCC4)cc3)n2C)no1	12µM	–	–	?
NS(=O)(=O)c1ccc(N/N=C/c2ccccc2C(=O)O)c([N+](=O)[O-])c1	–	–	·	–
Cc1ccc(C[n+]2cccc(-c3ccccc3)c2)c(C)c1	0.33µM	–	–	0.93µM
CC1COc2c(N3CCN(C)CC3)c(F)cc3c(=O)c(C(=O)O)cn1c23 (configuration not stated)	·	–	–	·
CCCN1CCCc2cc(CN)ccc21	–	–	–	1.7µM
CC[C@]12c3[nH]c4cc(CCC(=O)N(C)C)ccc4c3CCN1C(=O)[C@@H](CC(=O)NCCCn1ccnc1)C[C@@H]2C(=O)N1CCN(C(=O)c2ccco2)CC1	·	–	·	·
CCN(Cc1ccccc1)C(c1ccc(C)cc1)c1nnnn1C(C)(C)CC (configuration not stated)	–	–	–	13.1µM
COc1ccc(C(=O)N/N=C/C(Br)=C/c2ccccc2)cc1	–	–	–	?
Cc1ccc(C(C)C)c(OCc2nc(-c3nonc3N)no2)c1	4.7µM	–	–	·
COc1ccc(OC)c(S(=O)(=O)N2CCC(C(=O)Nc3cc(C)ccc3C)CC2)c1	13.1µM	–	–	·
COc1ccc(N2CCN(C(c3ccccc3OC)c3nnnn3C3CCCC3)CC2)cc1 (configuration not stated)	·	–	–	15µM
Cc1ccc2[nH]c(=O)c(CN(CCCO)S(=O)(=O)c3cccc4nsnc34)cc2c1	–	–	–	–
COc1cc(C2NCC(c3ccc(Cl)cc3Cl)c3c2[nH]c2ccccc32)cc(OC)c1OC (configuration not stated)	12µM	–	–	13µM
c1ccc(CCNC2=NCCS2)cc1	?	–	–	–
COc1cccc(-c2csc(N3CCN(C(=S)Nc4ccc(Cl)cc4)CC3)n2)c1	10.4µM	–	–	?
CCCC(C(=O)NCc1ccccc1)N(C(=O)Cn1nnc(-c2cccs2)n1)c1ccc2c(c1)OCCO2 (configuration not stated)	?	?	–	?
CCOC(=O)c1oc2ccccc2c1NC(=O)c1ccc2c(c1)OCO2	13µM	–	–	–
CCOC(=O)c1ccc(N2CCOCC2)c(NC(=O)c2nccnc2C(=O)O)c1	–	–	–	–
CN(C)c1ccc(S(=O)(=O)N2CCCCC2)cc1NC(=O)CCNC(=O)c1ccco1	?	–	·	11.7µM

Source: PubChem (National Center for Advancing Translational Sciences (NCATS))
